Reference: PubChem BioAssay (Tox21)
Where “and” joins values, the source holds several entries; their conditions need not be identical. Equal values may be shown once. Results filed as inconclusive are left out. A call without a number means that no potency is given here. Where a structure was tested more than once in an assay, its records may differ in their call. Calls of active or inactive are those of the source. Unless noted, the call rests on the fitted dose curve; in most records, active means well fitted curve in the direction sought with a large enough effect in the repeat runs; inconclusive means weak or mixed curves; inactive means no such curve, though single readings can be large; an effect the other way counts as inactive or inconclusive.

Columns and labels:
[1] = target: Thyrotropin-releasing hormone receptor (Homo sapiens) (UniProt P34981); test: qHTS assay to identify small molecule agonists of the thyrotropin-releasing hormone receptor (TRHR) signaling pathway (AID 1346891; calls by dose curve; further: series mostly up to about 58 µM)
Thyrotropin-releasing hormone receptor (Homo sapiens), sequence (P34981 whole entry, looked up): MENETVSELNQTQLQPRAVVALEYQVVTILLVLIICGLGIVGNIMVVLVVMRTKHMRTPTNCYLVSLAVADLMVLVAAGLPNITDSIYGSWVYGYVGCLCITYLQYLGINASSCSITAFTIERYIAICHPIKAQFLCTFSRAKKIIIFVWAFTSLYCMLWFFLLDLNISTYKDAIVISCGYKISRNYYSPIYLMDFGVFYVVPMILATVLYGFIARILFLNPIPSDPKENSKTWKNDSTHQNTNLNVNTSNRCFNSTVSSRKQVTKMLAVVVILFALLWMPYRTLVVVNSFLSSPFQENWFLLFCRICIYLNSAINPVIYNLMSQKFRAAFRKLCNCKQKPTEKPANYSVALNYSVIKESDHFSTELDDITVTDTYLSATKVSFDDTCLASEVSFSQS
Method in brief: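 Readout was intracellular calcium fluorescence in TRHR-Hek293 cells. Cells were incubated 18 h, dye-loaded 2 h at 37 °C, and treated with compound in agonist mode.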

[2] = Caspase-3/7 induction in HepG2 cells by small molecules, qHTS assay (AID 1346978); further: nearly all actives have a fitted effect of over 15% in size
Method in brief: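 Wild-type HepG2 cells, 2,000/well, settled 5 hr at 37 C and 5% CO2, then compound-treated for 17 hr; caspase-3/7 activity read by luminescent Caspase-Glo 3/7 after 30 min at room temperature.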

[3] = Caspase-3/7 induction in CHO-K1 cells by small molecules, qHTS cell viability counter screen (AID 1346979); further: nearly all actives have a fitted effect of over 35% in size; further: potency means the concentration at half of the fitted maximal effect
Method in brief: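 Following a 5hr settling period, CHO-K1 cells at 1,500 per well received DMSO-dissolved compounds. Cell viability was quantified 16hr later by CellTiter-Fluor fluorescence, measured after 1hr with reagent at 37C.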

[4] = Caspase-3/7 induction in CHO-K1 cells by small molecules, qHTS assay (AID 1346980); further: nearly all actives have a fitted effect of over 15% in size; further: potency means the concentration at half of the fitted maximal effect
Method in brief: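 Wild-type CHO-K1 cells exposed to compounds for 17hr at 37 C, 5% CO2. Caspase-3/7 activity then measured by Caspase-Glo 3/7 luminescence after 30min at room temperature.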

[5] = Caspase-3/7 induction in HepG2 cells by small molecules, qHTS cell viability counter screen (AID 1346981); further: nearly all actives have a fitted effect of over 30% in size; further: potency means the concentration at half of the fitted maximal effect
Method in brief: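 Fluorescence read-out of live-cell protease activity (CellTiter-Fluor) after 1 hr with reagent. This was measured in the same wells as the caspase-3/7 luminescence, on HepG2 cells exposed to DMSO-dissolved compounds for 16 hr at 37 C.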

[6] = target: Nuclear receptor subfamily 1 group I member 2 (Homo sapiens) (UniProt O75469); test: Human pregnane X receptor (PXR) small molecule agonists, qHTS assay (AID 1346982); further: nearly all actives have a fitted effect of over 35% in size; further: potency means the concentration at half of the fitted maximal effect
Nuclear receptor subfamily 1 group I member 2 (Homo sapiens), sequence (O75469 whole entry, looked up): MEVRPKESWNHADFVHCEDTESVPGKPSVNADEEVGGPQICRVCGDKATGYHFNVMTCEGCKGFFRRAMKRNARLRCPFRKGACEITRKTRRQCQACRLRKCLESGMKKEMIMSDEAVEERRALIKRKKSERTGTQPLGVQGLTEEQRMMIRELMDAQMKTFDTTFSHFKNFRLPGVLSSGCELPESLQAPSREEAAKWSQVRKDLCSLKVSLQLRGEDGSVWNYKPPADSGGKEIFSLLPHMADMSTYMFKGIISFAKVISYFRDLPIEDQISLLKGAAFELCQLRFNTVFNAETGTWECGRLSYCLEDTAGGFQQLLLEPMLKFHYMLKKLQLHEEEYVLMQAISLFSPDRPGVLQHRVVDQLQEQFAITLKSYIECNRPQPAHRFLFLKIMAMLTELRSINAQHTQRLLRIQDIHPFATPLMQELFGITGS
Method in brief: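 HepG2 PXR-Luc reporter line, 5% charcoal-stripped FBS; 5 hr pre-incubation, compound (DMSO) 24 hr at 37 C/5% CO2; ONE-Glo 30 min RT; luminescence read-out.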

[7] = Human pregnane X receptor (PXR) small molecule agonists, qHTS cell viability counter screen (AID 1346977); further: nearly all actives have a fitted effect of over 50% in size
Method in brief: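 In each well, the PXR reporter HepG2 line was checked for viability: CellTiter-Fluor reagent added 23hr post-dosing, fluorescence read after 1hr incubation at 37C.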

With `N#CC(Br)Br` as the compound, how does the Potency [1] read?
Its Potency is “inactive”.

What about the Potency [2] of the same compound?
Its Potency is “inactive”.

And the Potency [3]?
Its Potency is “inactive”.

And the Potency [4]?
Its Potency is “inactive”.

What about the Potency [5] of the same compound?
The Potency was “inactive”.

What about the Potency [6] of the same compound?
The Potency was “inactive”.

Which results are given for `Nc1ccc(-c2ccc(N)c(N)c2)cc1N`?
Potency [7]: inactive; Potency [2]: inactive; Potency [3]: 68.4 µM (active) and 61.1 µM (active); Potency [4]: inactive; Potency [5]: 48.4 µM (active); Potency [6]: 24.3 µM (active)

What does the source list for `Cc1ccc(N)c(N)c1`?
Potency [2]: inactive; Potency [4]: inactive; Potency [5]: inactive; Potency [6]: 8.66 µM (active) and 19.3 µM (active)

What does the source list for `CCOC(=S)S`?
Potency [7]: inactive; Potency [2]: inactive; Potency [3]: 61.1 µM (active) and 23.1 µM (active); Potency [4]: 61.1 µM (active); Potency [5]: inactive

For `CCOCN(C(=O)CCl)c1c(C)cccc1CC`, which Potency [1] is on record?
The Potency was “inactive”.

What about the Potency [2] of the same compound?
Its Potency is “inactive”.

And the Potency [3]?
The Potency was 57.7 µM (active).

What about the Potency [4] of the same compound?
The Potency was “inactive”.

What about the Potency [6] of the same compound?
Its Potency is 2.58 µM (active).

For `NNC(=S)NN`, which Potency [1] is on record?
Its Potency is “inactive”.

What about the Potency [2] of the same compound?
The Potency was “inactive”.

And the Potency [4]?
Its Potency is 56 µM (active) and inactive.

And the Potency [6]?
Its Potency is “inactive”.

For `CNC(=O)N(C)c1nnc(C(C)(C)C)s1`, which Potency [1] is on record?
The Potency was “inactive”.

What about the Potency [2] of the same compound?
Its Potency is “inactive”.

What about the Potency [3] of the same compound?
The Potency was “inactive”.

What about the Potency [4] of the same compound?
Its Potency is “inactive”.

What about the Potency [5] of the same compound?
The Potency was “inactive”.

And the Potency [6]?
Its Potency is 54.5 µM (active).

For `CC1(C)C(C=C(Cl)Cl)C1C(=O)OC(C#N)c1cccc(Oc2ccccc2)c1` (stereo unspecified), which Potency [1] is on record?
The Potency was “inactive”.

What about the Potency [2] of the same compound?
Its Potency is “inactive”.

And the Potency [4]?
Its Potency is “inactive”.

What about the Potency [5] of the same compound?
The Potency was “inactive”.

What about the Potency [6] of the same compound?
Its Potency is 2.73 µM (active).
